Data reported in PubChem BioAssay (NCATS).
Where “and” joins values, the source holds several entries; their conditions need not be identical. Equal values may be shown once. Inconclusive results are not listed. Calls of active or inactive are those of the source. Unless noted, the call rests on the fitted dose curve; in most records, active means well fitted inhibition curve with a large enough effect; inconclusive means small, poorly fitted or top-dose-only effect; inactive means no such curve, though single readings can be large or run the other way.

System: not listed separately
Assay: Primary qHTS for inhibitors of nuclear receptor binding SET domain protein 2 (NSD2) in an RCH-ACV wild type WT cells (2C) (AID 1645877); further: nearly all actives have a fitted effect of over 70% in size
Details: RCH-ACV (leukaemia line) NSD2 WT (2C) viability, CellTiter-Glo, 72 h; series mostly up to 44.9 µM

Compound | Potency
C[C@@H](Nc1cc(NS(=O)(=O)N2CCC2)nc(SCc2cccc(F)c2F)n1)[C@@H](O)CO | inactive
O=C(O)c1n[nH]c2c1C[C@H]1C[C@@H]21 | inactive
O=c1c2cccnc2n(-c2cccc([N+](=O)[O-])c2)c(=O)n1Cc1ccncc1 | inactive
CC(NCc1ccc(OCc2cccc(F)c2)cc1)C(N)=O (stereo not drawn) | inactive
CNC(=O)COC(=O)NCCC1CCN(c2cccc(C)n2)CC1 | inactive

Target: Catechol O-methyltransferase (Homo sapiens) (UniProt P21964)
Assay: Confirmatory Screen for Target Class Profiling of Small Molecule Inhibitors of Methyltransferases (AID 1745852; calls by dose curve; further: potency means the concentration at half of the fitted maximal effect; on activity change, negative = inhibition: on the % scale 0 is the no-effect control and ±100 the full control effect)
Details: MTase-Glo luminescence, SAH detection, recombinant enzyme; measured here: COMT max response; stronger effect = lower value

Catechol O-methyltransferase (Homo sapiens), sequence (P21964 whole entry, looked up): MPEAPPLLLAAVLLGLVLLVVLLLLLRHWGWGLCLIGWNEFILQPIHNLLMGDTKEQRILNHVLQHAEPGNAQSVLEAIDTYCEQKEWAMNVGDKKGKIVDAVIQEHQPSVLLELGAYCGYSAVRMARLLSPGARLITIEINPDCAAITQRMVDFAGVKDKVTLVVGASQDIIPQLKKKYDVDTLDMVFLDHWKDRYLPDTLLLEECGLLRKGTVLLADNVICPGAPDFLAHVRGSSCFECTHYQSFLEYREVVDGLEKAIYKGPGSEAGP

Compound | activity
CC(C)N(C[C@H]1O[C@@H](n2cnc3c(N)ncnc32)[C@H](O)[C@@H]1O)C1CC(CCc2nc3ccc(C(C)(C)C)cc3[nH]2)C1 (stereo partly drawn) | -14.6% and -12.5%
Cc1[nH]cnc1C1CCN(c2nc3cccc4c3n2CCC4=O)CC1 | 1.4%
CN1CCC(c2c[nH]c3ccc(NC(=O)c4ccc(F)cc4)cc23)CC1 | -8.83%

Target: Guanidinoacetate N-methyltransferase (Homo sapiens) (UniProt Q14353)
Assay: as above
Details: MTase-Glo luminescence, SAH detection, recombinant enzyme; activity change, negative = inhibition: at 57.3 µM (top of the series) unless noted; series mostly up to 57.3 µM

Compound | Potency | activity change, negative = inhibition [%]
CC(C)N(C[C@H]1O[C@@H](n2cnc3c(N)ncnc32)[C@H](O)[C@@H]1O)C1CC(CCc2nc3ccc(C(C)(C)C)cc3[nH]2)C1 (stereo partly drawn) | 30.4 µM (active) | -3.18
Cc1[nH]cnc1C1CCN(c2nc3cccc4c3n2CCC4=O)CC1 |  | 0.0241
CN1CCC(c2c[nH]c3ccc(NC(=O)c4ccc(F)cc4)cc23)CC1 |  | -10.4

Target: Nicotinamide N-methyltransferase (Homo sapiens) (UniProt P40261)
Assay: as above
Details: MTase-Glo luminescence, SAH detection, recombinant enzyme; measured here: NNMT max response; stronger effect = lower value

Nicotinamide N-methyltransferase (Homo sapiens), sequence (P40261 whole entry, looked up): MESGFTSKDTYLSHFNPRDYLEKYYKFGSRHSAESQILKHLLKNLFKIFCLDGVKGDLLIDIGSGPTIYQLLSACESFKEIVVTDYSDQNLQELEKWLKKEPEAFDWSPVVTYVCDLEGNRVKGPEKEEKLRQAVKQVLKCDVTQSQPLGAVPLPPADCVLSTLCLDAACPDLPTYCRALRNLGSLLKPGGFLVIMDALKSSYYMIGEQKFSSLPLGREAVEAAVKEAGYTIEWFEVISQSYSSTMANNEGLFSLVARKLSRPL

Compound | activity
CC(C)N(C[C@H]1O[C@@H](n2cnc3c(N)ncnc32)[C@H](O)[C@@H]1O)C1CC(CCc2nc3ccc(C(C)(C)C)cc3[nH]2)C1 (stereo partly drawn) | -85.8% and -82.8%
Cc1[nH]cnc1C1CCN(c2nc3cccc4c3n2CCC4=O)CC1 | -9.9%
CN1CCC(c2c[nH]c3ccc(NC(=O)c4ccc(F)cc4)cc23)CC1 | -3.82%

Target: Phenylethanolamine N-methyltransferase (Homo sapiens) (UniProt P11086)
Assay: as above
Details: MTase-Glo luminescence, SAH detection, recombinant enzyme; measured here: PNMT max response; stronger effect = lower value

Phenylethanolamine N-methyltransferase (Homo sapiens), sequence (P11086 whole entry, looked up): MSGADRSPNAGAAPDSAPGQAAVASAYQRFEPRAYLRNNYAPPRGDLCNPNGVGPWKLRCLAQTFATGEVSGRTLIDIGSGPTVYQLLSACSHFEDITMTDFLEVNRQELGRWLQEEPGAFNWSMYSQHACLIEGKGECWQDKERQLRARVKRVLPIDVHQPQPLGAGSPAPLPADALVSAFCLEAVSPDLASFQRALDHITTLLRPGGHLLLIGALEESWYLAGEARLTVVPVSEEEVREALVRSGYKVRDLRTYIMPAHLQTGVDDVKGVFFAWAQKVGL

Compound | activity
CC(C)N(C[C@H]1O[C@@H](n2cnc3c(N)ncnc32)[C@H](O)[C@@H]1O)C1CC(CCc2nc3ccc(C(C)(C)C)cc3[nH]2)C1 (stereo partly drawn) | -90.9% and -89.3%
Cc1[nH]cnc1C1CCN(c2nc3cccc4c3n2CCC4=O)CC1 | 1.15%
CN1CCC(c2c[nH]c3ccc(NC(=O)c4ccc(F)cc4)cc23)CC1 | -4.53%
